This is part of a sample that, as a whole, favours compounds with a hit. Of some 83,000 tested, about 20% had one in any assay.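 The test compound was applied at a single concentration to cells in 96-well plates for 48 hours, and percent growth was recorded.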 A number with no mark means an inactive call. Activity calls are given as the source filed them. The calls were made as follows: active = growth percent below 10; inactive = the rest.

Among the test systems are SR leukemia; RPMI-8226 leukemia; OVCAR-8 ovarian; OVCAR-5 ovarian; OVCAR-4 ovarian; SK-OV-3 ovarian; IGROV1 ovarian; OVCAR-3 ovarian; HS 578T breast; NCI/ADR-RES ovarian.
Common to all, as to assay: NCI-60 one-dose screen, 48 h (100 = growth as untreated, 0 = no growth, -100 = all killed)
What all share (conditions): 10 µM

Take `COc1ccc(-c2nc3sc(-c4ccccc4)c(-c4ccccc4)n3c2/C=C/c2ccc(F)cc2)cc1`: the growth with SR leukemia is 90.5%; in the experiment on RPMI-8226 leukemia it was 95.5%; in the experiment on OVCAR-8 ovarian it was 85%; in the experiment on OVCAR-5 ovarian, 88.2%; in the experiment with OVCAR-4 ovarian, 83.2%; in the experiment on SK-OV-3 ovarian, 91.1%. Also, the growth in the experiment with IGROV1 ovarian was 115%; in the experiment on OVCAR-3 ovarian, 94.1%; in the experiment with HS 578T breast it was 95.8%; with NCI/ADR-RES ovarian, 103%.
Regarding `CNCCCNCCCN1C(=O)c2ccc3c4c(ccc(c24)C1=O)C(=O)N(CCCNCc1ccccc1OC)C3=O`, the growth is -0.146% (active) in the experiment on SR leukemia; -16.2% (active) in the experiment with RPMI-8226 leukemia; -31.9% (active) in the experiment with OVCAR-8 ovarian; 5.23% (active) in the experiment with OVCAR-5 ovarian; -91.5% (active) in the experiment on OVCAR-4 ovarian; 36.8% in the experiment with SK-OV-3 ovarian. The growth with IGROV1 ovarian is -40.7% (active); in the experiment with OVCAR-3 ovarian it was -17.6% (active); in the experiment with HS 578T breast, 4.28% (active); in the experiment with NCI/ADR-RES ovarian, 63%.
For the compound `C/C(=N\NC(=O)c1sc(=S)n(C)c1N)c1cc2ccccc2o1`, the growth with SR leukemia is 42.6%; in the experiment on RPMI-8226 leukemia, 42.5%; with OVCAR-8 ovarian it was 69.6%; in the experiment on OVCAR-5 ovarian it was 74.1%; with OVCAR-4 ovarian, 61%; in the experiment on SK-OV-3 ovarian it was 133%. Also, the growth with IGROV1 ovarian is 37.5%; in the experiment with OVCAR-3 ovarian, 65%; in the experiment with HS 578T breast, 61.6%; in the experiment with NCI/ADR-RES ovarian, 49.1%.
`O=C(NNc1nc(N2CCCC2)nc(N2CCCC2)n1)c1ccccc1`: the growth with SR leukemia was 70.8%; in the experiment with RPMI-8226 leukemia, 106%; with OVCAR-8 ovarian, 104%; in the experiment with OVCAR-5 ovarian, 100%; in the experiment on OVCAR-4 ovarian, 106%; in the experiment on SK-OV-3 ovarian it was 121%. The growth is 103% with IGROV1 ovarian, 108% with OVCAR-3 ovarian, 104% in the experiment on HS 578T breast and 102% with NCI/ADR-RES ovarian.
With `CCc1ccc(-c2nnc(COc3ccc(-c4nc5cc(Cl)c(Cl)cc5[nH]4)cc3OC)o2)cc1`, the growth in the experiment on SR leukemia was 0.504% (active); in the experiment with RPMI-8226 leukemia it was 56.9%; in the experiment with OVCAR-8 ovarian, 28.9%; in the experiment with OVCAR-5 ovarian, 103%; in the experiment with OVCAR-4 ovarian, 45.9%; in the experiment with SK-OV-3 ovarian, 96.9%. The growth in the experiment with IGROV1 ovarian is 64.5%; in the experiment on OVCAR-3 ovarian it was 65.6%; with HS 578T breast, 77%; in the experiment with NCI/ADR-RES ovarian it was 55%.
With `O=C1/C(=C/c2ccc(O)cc2)CSc2ccc(Cl)cc21`, the growth in the experiment on SR leukemia is 62.7%; in the experiment on RPMI-8226 leukemia it was 98.2%; in the experiment with OVCAR-8 ovarian, 89.8%; in the experiment on OVCAR-5 ovarian, 95.2%; in the experiment with OVCAR-4 ovarian, 94.9%; with SK-OV-3 ovarian it was 105%. In addition, the growth in the experiment with IGROV1 ovarian is 16.7%; with OVCAR-3 ovarian, 90.4%; in the experiment on HS 578T breast, 71.1%; in the experiment on NCI/ADR-RES ovarian it was 82.2%.
In the case of `C/C(=N\NC(N)=S)C(C)(C)O`, the growth is 81.2% with SR leukemia; 74% with RPMI-8226 leukemia; 55.3% in the experiment on OVCAR-8 ovarian; 105% with OVCAR-5 ovarian; 66.6% in the experiment on OVCAR-4 ovarian; 109% in the experiment on SK-OV-3 ovarian. Besides, the growth in the experiment with IGROV1 ovarian was 22.4%; in the experiment with OVCAR-3 ovarian it was 53.1%; in the experiment on HS 578T breast, 97.1%; in the experiment on NCI/ADR-RES ovarian, 32.7%.
Consider `C[C@]12CC[C@H]3[C@@H](CCC4=CC(=O)CC[C@@]43C)[C@@H]1CC[C@@H]2c1csc(N)n1`, for which the growth was 26.4% with SR leukemia; 19.1% in the experiment with RPMI-8226 leukemia; 46.5% in the experiment with OVCAR-8 ovarian; 99.8% in the experiment on OVCAR-5 ovarian; 23.1% in the experiment with OVCAR-4 ovarian; 89.1% with SK-OV-3 ovarian. Also, the growth in the experiment on IGROV1 ovarian was 87.3%; in the experiment with OVCAR-3 ovarian it was 63%; with HS 578T breast it was 104%; in the experiment with NCI/ADR-RES ovarian it was 32.1%.
Regarding `Clc1ccc(-c2nc(-c3cccs3)cn3ccnc23)cc1`, the growth is 59.5% in the experiment with SR leukemia; 64.7% with RPMI-8226 leukemia; 81% in the experiment on OVCAR-8 ovarian; 108% in the experiment with OVCAR-5 ovarian; 64.6% with OVCAR-4 ovarian; 50.2% in the experiment with SK-OV-3 ovarian. For the same compound, the growth with IGROV1 ovarian is 60.9%; in the experiment on OVCAR-3 ovarian, 72.6%; in the experiment with HS 578T breast, 87%; with NCI/ADR-RES ovarian, 55.5%.
As to `COc1ccc(-c2csc(NC(=O)CO[N+](=O)[O-])n2)cc1`, the growth in the experiment with SR leukemia was 96.1%; with RPMI-8226 leukemia, 106%; in the experiment with OVCAR-8 ovarian, 96.1%; with OVCAR-5 ovarian it was 113%; in the experiment with OVCAR-4 ovarian, 103%; in the experiment on SK-OV-3 ovarian, 108%. Also, the growth with IGROV1 ovarian is 97.9%; with OVCAR-3 ovarian, 101%; in the experiment with HS 578T breast, 104%; with NCI/ADR-RES ovarian, 99.6%.
For the compound `COc1ccc(Nc2nc(NCc3ccccc3)c3ccccc3n2)cc1`, the growth in the experiment with SR leukemia is 45.2%; with RPMI-8226 leukemia it was 75.9%; in the experiment on OVCAR-8 ovarian, 6.75% (active); in the experiment on OVCAR-5 ovarian, 78.7%; with OVCAR-4 ovarian it was -37.2% (active); in the experiment with SK-OV-3 ovarian, 13.4%. Further, the growth in the experiment with IGROV1 ovarian was 42.5%; with OVCAR-3 ovarian, 14.8%; in the experiment with HS 578T breast, -3.28% (active); in the experiment with NCI/ADR-RES ovarian it was 39.7%.
On to `COc1cccc2c1C(=O)c1c(O)c3c(c(O)c1C2=O)C[C@@](O)(C(=O)COC(=O)c1ccccc1)C[C@@H]3OC1CC(N)C(O)C(C)O1` (stereo not given in full), for which the growth is -43.7% (active) in the experiment with SR leukemia; -66.4% (active) in the experiment with RPMI-8226 leukemia; -77.3% (active) in the experiment on OVCAR-8 ovarian; -94.9% (active) in the experiment on OVCAR-5 ovarian; -87.9% (active) in the experiment with OVCAR-4 ovarian; -72.8% (active) in the experiment on SK-OV-3 ovarian. Moreover, the growth with IGROV1 ovarian is -75.2% (active); in the experiment with OVCAR-3 ovarian, -93.6% (active); with HS 578T breast, -41.6% (active); in the experiment with NCI/ADR-RES ovarian it was 22.5%.
As for `CCOC(=O)c1c(O)c2cc(-c3ccccc3)nc(OCC)c2c(=O)n1C`, the growth was 98% in the experiment with SR leukemia; 39.2% in the experiment on RPMI-8226 leukemia; 104% with OVCAR-8 ovarian; 104% in the experiment with OVCAR-5 ovarian; 90.1% in the experiment with OVCAR-4 ovarian; 107% in the experiment with SK-OV-3 ovarian. In addition, the growth with IGROV1 ovarian was 69.8%; in the experiment with OVCAR-3 ovarian it was 103%; in the experiment on HS 578T breast, 93%; in the experiment on NCI/ADR-RES ovarian it was 82.2%.
As for `NCCNc1ccc2cc(-c3nc4ccccc4[nH]3)c(=O)oc2c1`, the growth in the experiment on SR leukemia is 86.2%; with RPMI-8226 leukemia, 95.7%; in the experiment with OVCAR-8 ovarian, 98.2%; in the experiment with OVCAR-5 ovarian it was 101%; in the experiment with OVCAR-4 ovarian, 86.1%; in the experiment on SK-OV-3 ovarian, 104%. Moreover, the growth is 99.8% in the experiment with IGROV1 ovarian, 98.7% with OVCAR-3 ovarian, 91.6% in the experiment on HS 578T breast and 95.1% with NCI/ADR-RES ovarian.
